An excerpt weighted towards active compounds, which were near 2.7% of everything screened.
Peg3 promoter: reduces Peg3 promoter-driven luciferase expression in HeLa; HeLa PEG-Prom luciferase reporter, luminescence, overnight; inhibition, % at 20 µM; 360,000 tested, 1.7% active; AID 588405;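 active = inhibition of at least 50% at 20 µM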
TRPM1 prom inh: reduces MITF-dependent TRPM1 promoter luciferase signal | inhibition, % at 12.5 µM | AID 488899 | 330,000 tested, 0.83% active | SK-MEL-5 TRPM1 promoter luciferase, 24 h;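 active = mean inhibition across replicates of 60% or more, whatever share of single replicates reaches that level; inconclusive = some that reach 60%, reason not given; inactive = mean inhibition across replicates below 60%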
HIF-2a block: HIF-2a inhibition | 786-0 RCC cells HIF-2a reporter, luciferase luminescence, overnight | inhibition, % at 18.8 µM | 360,000 tested, 0.72% active | AID 624352;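 active = inhibition of the luminescence signal of 40% or more relative to plate controls, in a single-dose primary screen at 18.75 µM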
KKLEB cytotox: reduces viability of KKLEB cystic fibrosis airway cells; KKLEB CF airway cells viability, ATPlite luminescence, overnight; hits give low values; cells stimulated with P. aeruginosa culture filtrate; activity change (cytotoxicity), % at 5 µM; 360,000 tested, 0.36% active; AID 602141;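 active = corrected activity change at or below -50% at 5 µM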
Shn3 3UTR inh: reduces Shn3 3'UTR luciferase signal in osteoblasts; 360,000 tested, 0.52% active; Clone20 osteoblast Shn3 3'UTR firefly luciferase, 24 h; inhibition, % at 12.5 µM;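 active = mean inhibition of at least 75% with every replicate also reaching 75%; inconclusive = mean inhibition at least 75% but some replicate below; inactive = mean inhibition below 75%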;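 note: 0% = median of neutral control wells and 100% = pilot-screen positive control compound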
CF NFkB block: inhibitors of cystic fibrosis induced NF-kB; KKLEB NF-kB-GFP reporter, PAF-induced, GFP fluorescence overnight; inhibition, % at 5 µM; 360,000 tested, 0.86% active; AID 588850;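 active = at least 50% inhibition at 5 µM, scaled per plate between neutral and stimulator controls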;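 note: PAF is a Pseudomonas aeruginosa culture filtrate used as stimulus; plate controls were PAF-stimulated DMSO wells for no effect and unstimulated DMSO wells for full effect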
Numbers without * were called inactive; ? = inconclusive; . = not tested or not shown; ! = not confirmed by another sample.

SMILES	Peg3 promoter	TRPM1 prom inh	HIF-2a block	KKLEB cytotox	Shn3 3UTR inh	CF NFkB block
Cc1cc(-c2cccnc2)c(C#N)c(SCc2cccc(F)c2)n1	12	3	14	-62*	13	54*
O=C(N/N=C/c1cc(Cl)ccc1O)c1ccc(Br)cc1	45	40	-44	-31	81	57*
CCC(=O)N1CCC1(C)C(=O)Nc1ccc(OC)c(OC)c1 (stereo unspecified)	2	.	9	-14	-9	11
COc1ccc(-c2cn(-c3ccc(OC)cc3)c3[n+]2-c2ccccc2CC3)cc1	39	69*	4	2	?	-7
OC(CNCCc1ccc(Cl)cc1)COc1ccc2ccccc2c1 (stereo unspecified)	67*	1	1	-4	4	1
O=C(Nc1nc(-c2cccc3ccccc23)cs1)c1ccc2c(c1)S(=O)(=O)c1ccccc1C2=O	-97	63*	-186	-9	-3	2
c1ccc(-c2nnc(NC3=NCCC3)o2)cc1	-107	-25	-54	8	1	-3
O=C(CNC(=O)c1cccc(F)c1)N/N=C/c1cc(Br)ccc1OC(=O)/C=C/c1ccco1	31	67*	-11	-1	87*	8
CCCCN1CC(COCc2ccccc2)Oc2cccc(Oc3ccc(C)cc3)c2S1(=O)=O (stereo unspecified)	4	-3	8	-22	87*	16
Cc1cc(C)nc(SCc2ccc(C(=O)N/N=C/c3ccncc3)cc2)n1	6	5	15	-4	9	2
Cc1ccc(NC(=O)C(=O)NCc2ccc(/C=C(/C#N)C(=O)NCc3cccnc3)o2)cc1	12	-1	-3	-4	26	-17
COC(=O)[C@]12CCCCC=C1N(Cc1cccc3ccccc13)C(=O)[C@H](CC(=O)N1CCN(C(=O)C3CC3)CC1)C2	.	.	5	.	.	.
CCCCn1c(=N)n(CC(O)COc2ccc(C)cc2)c2ccccc21 (stereo unspecified)	72*	43	0	-6	78	-8
CNCCCOc1ccc(Cl)cc1C(C)(C)C	68*	-17	4	-22	19	18
COc1ccc(C[C@H]2CN3C(=NC[C@@H]3Cc3ccccc3)N2CCNC(=O)CCC2CCCCC2)cc1	99*	98*	5	2	84	21
CC(C)CCNCC(O)CON=C1c2ccccc2-c2ccccc21 (stereo unspecified)	107*	-15	9	-18	28	10
CC1(C(=O)NCCC(F)(F)F)Cc2c(-c3ccccc3)ccnc2O1 (stereo unspecified)	19	.	3	10	-16	-23
CC(=O)NC(c1cc(F)c2cccnc2c1O)C1CC1 (stereo unspecified)	19	10	9	12	47	-26
c1cncc(-c2ccc3ncnc(NCc4cccs4)c3c2)c1	11	9	17	-11	15	7
CC(C)C(NC(=O)c1c(F)cccc1F)C(=O)N1CCN(S(=O)(=O)c2ccc(F)cc2)CC1 (stereo unspecified)	9	-1	7	-7	-11	6
COc1cccc(-c2cc(NC=O)c3ncc(-c4cccc(C(=O)N(C)C)c4)n3c2)c1	32	.	-8	-12	5	16
C=CCn1c(SCC(=O)Nc2sccc2C(N)=O)nc2ccc(Cl)cc2c1=O	52*	20	23	-7	75	-13
CCN1CCN(C(=O)C(=O)c2cn(CC(=O)N(CC)CC)c3ccccc23)CC1	63*	1	5	-7	3	6
Fc1cccc(-c2nnn3c2nc(Cl)c2ccccc23)c1	107*	10	-208	0	-52	26
c1ccc(-c2cnnc(-c3ccccn3)n2)cc1	-243	-83	-198	-2	-50	-34
SMILES	Peg3 promoter	TRPM1 prom inh	HIF-2a block	KKLEB cytotox	Shn3 3UTR inh	CF NFkB block
CCCCCCSc1cccc(-c2nc3ccc(C)cn3c2NCc2ccccc2)c1	-59	-23	-185	9	-6	21
CC(=O)OCC(=O)[C@@]1(O)CCC2C3CCC4=CC(=O)CCC4(C)C3C(=O)CC21C (stereo partly specified)	11	6	8	2	-15	7
FC(F)(F)c1nnc(-c2ccccc2)nc1N1CCCC1	7	-2	8	-14	-4	10
O=S1(=O)CC(N2CCC(c3ccccc3)CC2)CN1Cc1ccc(F)cc1 (stereo unspecified)	16	.	3	-9	-9	18
CCCCc1ccc(NC(=O)C(=O)NCCN2CCN(Cc3ccc([N+](=O)[O-])cc3)CC2)cc1	18	13	13	-24	94*	1
COc1ccc(NC(=O)c2nc[nH]c2C(=O)N(C)CCO)cc1	8	.	-1	11	2	-13
CC(=O)c1cccc(NC(=O)CSc2ncc(C(=O)Nc3ccccc3)c(=O)n2C)c1	110*	64*	10	-1	-12	15
Cc1ncc(CO)c2cc(S(=O)(=O)c3ccc(F)cc3)c(=O)oc12	-1	-1	9	-21	-19	15
O=C(/C=C/c1ccccc1)c1ccc2c3c(cccc13)CC2	60*	-36	-320	-18	-25	-14
CC1(C(=O)NS(=O)(=O)c2ccc(C#N)cc2)CCN1C(=O)C1(c2ccccc2)CC1 (stereo unspecified)	-3	.	7	-1	-16	0
OC(CNc1ccnc2cc(Cl)ccc12)CNC1CCCCC1 (stereo unspecified)	100*	91*	-30	-4	44	-7
O=C(COC(=O)CCN1C(=O)/C(=C\C=C\c2ccccc2)SC1=S)Nc1cc(F)ccc1F	-10	63*	83*	-4	39	-16
COc1ccc(C2c3ccc4ccccc4c3Oc3ncn(Cc4ccco4)c(=N)c32)cc1OC (stereo unspecified)	42	27	-9	-10	39	37
CCc1ccc(C(O)(CC(C)C)C(CN2CCOCC2)c2ccccc2)cc1 (stereo unspecified)	54*	25	14	8	14	2
Cc1ccc(NC(=O)CSCC(=O)N(C)Cc2c(F)cccc2Cl)cc1	-9	.	0	6	3	-9
CC1(C)c2[nH]c3ccccc3c2C[C@@H]2C(=O)N(Cc3ccc(F)cc3)C(=O)N21	62*	4	4	-12	27	6
CCC(C)n1c(C)nc2c(c1=O)c1nc3ccccc3nc1n2CCC1=CCCCC1 (stereo unspecified)	77*	8	-30	0	42	-28
COc1cc(N=c2ssnc2Cl)c(OC)cc1Cl	-9	18	-7	5	95*!	16
